From PubChem BioAssay AID463173 (ICCB-Longwood Screening Facility, Harvard Medical School, 2010) come the findings set out here.

The structures appear in SMILES notation. About 4,300 (8.3%) of roughly 52,000 compounds were called active. The sample as a whole holds a higher share of actives than the screen did. Values without a mark were called inactive. Cut-off read from the data, not from the text of the source: active = survival mostly below about 52% (no sharp cut-off); inactive = mostly above about 56%.

The test system of this assay is DeltatarO mutant. As to the kind of experiment: growth inhibition of S. aureus wild type versus tarO mutant, primary screen, teichoic acid synthesis inhibitors, RN4220, OD600 (AID 463173). The following applies: OD600, 18 h, active compounds read low, screened at 18.75 µg/mL (by protocol).
With `Cc1cc(Cl)ccc1OCC(=O)N(Cc1sccc1C)C1CCS(=O)(=O)C1` (configuration not stated), the survival was 74%. Turning to `CCc1ccc(CNc2nc3nc(C)c(Cc4ccccc4)c(=O)n3[nH]2)cc1`, the survival is 80%. For `CCCC(=O)Nc1ccc(-c2nc3ncccc3o2)cc1C` the value was 69%; for `CNC(=O)c1c(NC(=O)c2ccc(S(=O)(=O)N3CCCCC3)cc2)sc2c1CCC2`, 0% (active); for `CCOC(=O)c1ccccc1NC(=O)C1CCN(c2ncnc3c2nc2n3CCCCC2)CC1`, 62%. With `CCOC(=O)c1cnc2cc(-c3ccc(C)cc3)nn2c1C`, the survival was 74%. For the molecule `CN1C(=O)SC(N(CC(N)=O)c2ccccc2)C1=O` (configuration not stated), the survival was 61%. Turning to `COc1cc(C(=O)Nc2ccccc2-c2nc(-c3ccccc3)no2)cc(OC)c1OC`, the survival was 66%. For `Cn1c(CNC(=O)CSc2n[nH]c(-c3ccccc3)n2)nc2ccccc21` the value was 89%; for `CN(C)C(=O)CSc1ccc(-c2ccc(F)cc2)nn1`, 92%; for `CCCC1=Nc2cc(C(=O)N3CCC(C)CC3)ccc2Sc2ccc(C)cc21`, 97%. For `COc1cccc(-c2cc(C(=O)N3CCN(c4ccc(F)cc4)CC3)no2)c1` the value was 44% (active). For `COc1ccccc1NC(=O)c1c(NCc2sccc2C)sc2c1CCCCC2` the value was 85%; for `Cc1cc(N2CCCCC2)nc2ccc(NC(=O)/C=C/c3ccccc3Cl)cc12`, 44% (active).

For `CCOC(=O)c1cc(-c2ccccc2)n(-c2cccc(C(=O)Nc3ccc(F)c(F)c3)c2)c1C`, the survival was 87%. For `CC(=O)N1CCc2cc(Br)cc(S(=O)(=O)NCCc3cccc(C)c3)c21` the value was 75%; for `Cc1cc2ncn(S(=O)(=O)c3ccc(S(N)(=O)=O)cc3)c2cc1C`, 84%; for `CSc1ccc(CCNC(=O)CCCn2nc(C)c3sc4ccccc4c3c2=O)cc1`, 76%. For `CCOC(=O)c1nnn(C(CC)C(=O)Nc2c(C)cccc2C)c1C(=O)OCC` (configuration not stated) the value was 100%; for `CCc1ccccc1-n1nnc(-c2nsc(NC(=O)c3ccc(C)c(C)c3)n2)c1C`, 130%. For `COc1ccc(S(=O)(=O)Nc2cc(-c3cn4cccc(C)c4n3)ccc2C)cc1C` the value was 53% (active); for `CCCCSc1nnc2c(n1)OC(C)N(C(C)=O)c1ccccc1-2` (configuration not stated), 154%; for `Cc1ccccc1Cn1c(=O)n(CCc2ccccc2)c(=O)c2ccccc21`, 64%. In the case of `COc1ccc(S(=O)(=O)Nc2cccc(-c3ccc(N4CCOCC4)nn3)c2)cc1F`, the survival is 88%. For `COc1cc2c(cc1OC)C(COc1cc(C)cc(C)c1)N(C(=O)c1ccc(S(=O)(=O)N3CCCC3)cc1)CC2` (configuration not stated) the value was 73%; for `COC(=O)CC1Oc2ccc(C)cc2-n2cc(-c3ccc(C)cc3)nc21` (configuration not stated), 37% (active).

Consider `Cc1ccc(Cl)cc1NC(=O)C1CCCN(S(=O)(=O)c2c(C)noc2/C=C/N(C)C)C1` (configuration not stated), for which the survival is 51%. On to `CCCCC(=O)Nc1cccc(OCc2cc(=O)n3ccccc3n2)c1`, for which the survival was 87%. The value for `Cc1ccc(CNS(=O)(=O)c2cc3c(cc2C)NC(=O)CO3)cc1` was 79%. The value for `Cc1cc(C)cc(NC(=O)c2cccc3c2C(=O)N(C2CCCCC2)C3)c1` was 33% (active). For `C=CCn1c(O)c(CN2CCOCC2)c(C)c(C#N)c1=O` the value was 89%; for `Cc1cccc(N2CCN(S(=O)(=O)c3c(C)[nH]c(=O)[nH]c3=O)CC2)c1C`, 84%; for `Cc1cc(=O)n2c(C(=O)Nc3ccc(C)c(C)c3)c(C(=O)Nc3ccccc3)sc2n1`, 52%. Take `COc1ccc(NC(=O)c2sc3nc(C(F)(F)F)cc(C)c3c2N)cc1OC`: the survival is 140%. As to `O=C(NCCc1ccc(Cl)cc1)c1ccc(CS(=O)(=O)Cc2ccc(F)cc2)o1`, the survival is 92%.

For the molecule `CC1CCC(NC(=O)CN2CCC(n3nnc4ccccc43)CC2)CC1` (configuration not stated), the survival is 76%.

Turning to `Cc1ccc(C(=O)Nc2nc(-c3nnn(-c4cccc(Cl)c4C)c3C)ns2)cc1C`, the survival is 124%.

Consider `CCOc1cccc(C(=O)Nc2ccc3oc(-c4ccc(C(C)(C)C)cc4)nc3c2)c1`, for which the survival was 46% (active). The value for `CCOc1ccc2c(c1)c(=O)c(C(=O)c1ccc3c(c1)OCO3)cn2Cc1ccc(F)cc1` was 98%. For `O=C(Cc1ccccc1)Nc1sc2c(c1C(=O)Nc1ccc(Br)cc1)CCC2` the value was 55%. The value for `Cc1cc(OCC(=O)Nc2ccc3c(c2)OCCO3)cc(C)c1Cl` was 77%; that for `COc1ccc(Br)cc1CNC(=O)C1CCCCN1S(=O)(=O)c1ccc(F)cc1` (configuration not stated) was 81%. Consider `CCCCCn1c(=N)c(S(=O)(=O)c2ccc(C)cc2)cc2c(=O)n3cc(C)ccc3nc21`, for which the survival is 84%. For `CC(CCc1ccccc1)NC(=O)CSc1n[nH]c(-c2ccccc2)n1` (configuration not stated) the value was 94%; for `CCN(CC)C(=O)Cn1c(=O)n(Cc2ccc(C(=O)NCc3ccccc3Cl)cc2)c(=O)c2ccccc21`, 115%. In the case of `CCCCOc1ccccc1CC1C(=O)Nc2ccc(Br)cc21` (configuration not stated), the survival was 14% (active).

As for `CC1CN(C(=O)CCC(=O)NCc2cccc(Cl)c2)c2ccccc2S1` (configuration not stated), the survival was 100%. For `Cc1cc(C)c2c(=O)cc(C(=O)Nc3sc4c(c3C#N)CCCC4)oc2c1` the value was 12% (active); for `CC(C)CNCC(=O)N(C1CCCCC1)C1CCCCC1`, 116%; for `COc1ccc(C(=O)Oc2c(Sc3ccc(C)cc3)c(C)nn2C(C)(C)C)c(OC)c1`, 49%. For `CCOC(=O)c1cccc(NC(=O)CSc2nc3cc4ccccc4cc3[nH]2)c1`, the survival was 36% (active). For `COc1ccc(Cn2c(C(=O)O)c(CNCCc3ccccc3Cl)c3ccc(C)cc32)cc1`, the survival is 80%. The value for `Cc1c(C(=O)NCc2ccc(Cl)cc2)sc2nc3n(c(=O)c12)CCC3` was 102%; that for `Cc1ccc(NC(=O)CCS(=O)(=O)c2cccc3nonc23)cc1Cl` was 71%; that for `CCOc1ccc(NC(=O)CSc2nnc3scc(-c4ccc(Cl)cc4)n23)cc1` was 48%.

In the case of `Cc1cccc(CCn2c(=O)c3ccccc3n(Cc3ccccc3C)c2=O)c1`, the survival was 72%. On to `COc1ccc(OCCn2c(NC(=O)c3ccc(OC)cc3)nc3ccccc32)cc1`, for which the survival is -2% (active). On to `COc1ccc(C(=O)Oc2c(Sc3ccccc3)c(C)nn2-c2ccccc2)c(OC)c1`, for which the survival was 114%. For `O=C1C=CC(=O)C(c2ccc(Cl)cc2)=C1` the value was 66%; for `CCC(C)Nc1nc2c(c(=O)[nH]c(=O)n2C)n1Cc1ccc(F)cc1` (configuration not stated), 73%; for `Cc1ccc(NC(=O)CN2C(=O)CCn3nc(-c4cccn4C)cc32)c(Cl)c1`, 115%. For `COc1ccc(C)cc1NC(=O)CCNS(=O)(=O)c1cccc2nonc12` the value was 43% (active); for `COc1ccc(CNC(=O)CCS(=O)(=O)c2ccc3c(c2)oc(=O)n3C)cc1`, 75%. As to `Cc1ccc(C)c(N2CCN(C3=C(c4ccccc4)C(=O)c4ccccc43)CC2)c1`, the survival is 100%. For `CCOC(=O)c1ccc(N2C(=O)c3[nH]nc(-c4ccccc4)c3C2c2cccs2)cc1` (configuration not stated) the value was 123%.

For `O=C(COC(=O)c1ccccc1Cl)Nc1nccs1`, the survival is 94%. The value for `Cc1ccc(S(=O)(=O)N2CCCc3cc(NC(=O)c4cccc(Cl)c4)ccc32)cc1` was 87%. The value for `COc1ccc(CCNC(=O)c2ccc3nc(Cc4ccccc4)oc3c2)cc1OC` was 99%; that for `Cc1ccc(C(=O)CCCn2nnc(-c3ccncc3)n2)cc1C` was 100%; that for `CCOc1ccc(-c2cc(C(=O)NCCc3ccc(Cl)cc3)c3ccccc3n2)cc1` was 81%.

On to `COc1ccc(C(=O)N2CCC(c3ccncc3)CC2)cc1OC`, for which the survival is -5% (active). Turning to `Cn1nc(C(=O)NCc2ccccc2)c2c1-c1ccccc1S(=O)(=O)C2`, the survival was 85%. The value for `CCc1ccc(N(CC)C(=O)c2cc3c(=O)oc4ccc(C)cc4c3s2)cc1` was 42% (active). The value for `COc1ccc(CCN2C(=O)N(c3ccc(F)cc3)C(=O)C2CC(=O)Nc2ccc(F)c(F)c2)cc1` (configuration not stated) was 61%; that for `COc1cc(OC)c(NC(=O)CN2C(=O)CCn3nc(-c4cccn4C)cc32)cc1Cl` was 90%. For `COc1ccc(CNC(=O)Nc2ccc3c(c2)N(C)C(=O)c2ccccc2S3)cc1OC` the value was 61%. For the molecule `CC(=O)Nc1ccc(S(=O)(=O)NCC2CCC(C(=O)NCCN(CC(C)C)CC(C)C)CC2)cc1` (configuration not stated), the survival was 61%. On to `CC(C)c1ccc(NC(=O)c2cc(S(=O)(=O)NC3CCCCC3)ccc2F)cc1`, for which the survival is 102%.

As to `O=C(CC(c1ccccc1)c1ccccc1)N1CCN(c2ccccn2)CC1`, the survival was 72%. For the molecule `COc1ccc(Cn2c(CCC(=O)Nc3cccc(OC)c3)nc3cccnc32)cc1`, the survival was 68%. As for `CCOc1ccc2nc(N3CCCC(C(=O)Nc4ccc(OC)cc4)C3)sc2c1` (configuration not stated), the survival was 60%. In the case of `COc1ccc(NC(=O)c2c(NCc3sccc3C)sc3c2CCCCC3)c(OC)c1`, the survival is 85%. For `CCC(C)NC(=O)c1cn(CC)c2ccc(S(=O)(=O)N3CCc4ccccc4C3)cc2c1=O` (configuration not stated) the value was 35% (active). Take `Cc1cccc2sc(N(Cc3cccnc3)C(=O)Cc3ccccc3)nc12`: the survival was 81%. The value for `O=C(NCc1ccco1)C1C2C3CCC(C3)C12` (configuration not stated) was 77%; that for `Cc1ccc(NC(=O)c2sc3nc4c(cc3c2N)CN(Cc2ccccc2)CC4)cc1` was 110%; that for `Cc1ccc(NC(=O)c2cc(-c3cccs3)on2)cc1C` was 45% (active). The value for `CC(=O)N1CCc2c(sc3nc(SCC(C)C)n(-c4ccc(C)c(Cl)c4)c(=O)c23)C1` was 45% (active); that for `O=C(Nc1cccnc1)c1cc(-c2cccc(Cl)c2)on1` was 115%; that for `Cc1ccc(N2CC(C(=O)NCCS(=O)(=O)N3CCN(c4ccc(F)cc4)CC3)CC2=O)cc1` (configuration not stated) was 89%. The value for `COc1ccc(OC(=O)CSc2nnc(-c3ccc(F)cc3)o2)cc1` was 109%; that for `COc1ccc(Nc2cc(C(=O)NCc3cccs3)c3ccccc3n2)cc1` was 131%.

As to `COc1ccc(-c2nc3ccccc3n3c(-c4ccccc4)c4c(=O)n(C)c(=O)n(C)c4c23)cc1`, the survival is 80%.

On to `CCOc1ccccc1CNCc1cccn1-c1nnc(N2CCN(c3ccccc3)CC2)s1`, for which the survival is 47% (active). For `CCOc1ccc(C(=O)Nc2ccc(-c3nc4cc(C(C)C)ccc4o3)cc2)cc1Cl`, the survival was 65%. Regarding `O=C(c1cc2ccc3cccnc3c2[nH]1)N1CCN(c2cccc(C(F)(F)F)c2)CC1`, the survival was 0% (active). For `COC(=O)c1nc(C(=O)OC)c(C(=O)OC)nc1C(=O)OC` the value was 95%.
